Sampled rows, rich in hits. Any-hit rate of the full collection: about 2.1%.
TDP-43 yeast inh: TDP-43 toxicity inhibition in yeast. AID 652104. 410,000 compounds, 1.8% hits. Potency, µM (titrated, usually from 46.1 µM), hits mostly activators. TDP-43 expressing yeast growth rescue, BacTiter-Glo, 24 h; also: nearly all actives have a fitted effect of over 50% in size
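Yeast expressing TDP-43 (pregrown in raffinose, seeded at OD600=0.02 in galactose medium) exposed to compounds 24 hr at 30 deg C. Growth read by BacTiter-Glo luminescence; rescue of toxicity appears as increased signal.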
Abeta yeast res: restores growth of yeast expressing A-beta42 peptide; 410,000 compounds, 0.063% hits; yeast expressing A-beta42, growth rescue, OD600, 48 h; response scale: 0% DMSO, 100% iron-clioquinol control; Potency, µM (top dose mostly 46.1 µM), most hits filed as activators; also: nearly all actives have a fitted effect of over 55% in size
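Yeast A-beta toxicity model in growth medium with pinned compounds, 48 h at 30 C; growth read as absorbance at 600 nm. Normalized to FeCl3/clioquinol equimolar mix (positive) and DMSO (negative).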
FUS suppressor: FUS proteinopathy suppression in yeast | AID 1347120 | 390,000 compounds, 0.24% hits | S. cerevisiae FUS-expressing, growth rescue, OD600, 24 h | Potency, µM (top dose mostly 76.6 µM), usual class: activators; also: nearly all actives have a fitted effect of over 55% in size
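FUS-expressing yeast, raffinose-pregrown, induced in 2% galactose minimal medium at OD 0.005; compounds in a dilution series, 24hr at 30C. Growth restoration read as absorbance at 600 nm. CP55940 positive control, DMSO negative.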
aSyn yeast inh: rescues yeast growth from alpha-synuclein toxicity | Yeast expressing alpha-synuclein, growth rescue, BacTiter-Glo, 24 h | Potency, µM (doses to about 46.1 µM), actives largely listed as activators | 370,000 compounds, 0.14% hits; also: nearly all actives have a fitted effect of over 65% in size
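Galactose-induced alpha-syn yeast (OD600=0.02, raffinose-pregrown) + pinned cpd, 24 hr, 30 deg C; growth by BacTiter-Glo luminescence. Growth restoration scores as activation.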
Each line names hits and unclear results; the compound was inactive in the other large screens. Calls follow the shape of the dose curve; as a rule, active = well fitted curve in the direction sought with a large enough effect; inconclusive = small, poorly fitted or top-dose-only effect, or another doubt; inactive = no such curve, though single readings can be large; an effect the other way counts as inactive or inconclusive.

COc1ccccc1N1CCN(C(=O)C2CCCN(c3ncnc4c3nc3n4CCCCC3)C2)CC1 (configuration not stated)	none
CC[C@@H]1C(c2ccc(F)cc2)=NN(c2ccc(Br)cc2)[C@H]1C(=O)N1CCOC1=O	TDP-43 yeast inh 14.1µM
C=CCN1[C@H](CC(C)C)COc2cccc(N3CCSCC3)c2S1(=O)=O	none (no result: TDP-43 yeast inh, Abeta yeast res, aSyn yeast inh)
CC1=CCC2C(=O)N(c3cccc(C(=O)NCc4ccccc4)c3)C(=O)C2C1 (configuration not stated)	none
CC(/C=N/NC(=O)c1cc(-c2ccncc2)nc2ccccc12)=C\c1ccco1	FUS suppressor 28µM
O=C(Nc1ccc(Br)cc1)c1ccc(F)c(S(=O)(=O)NCc2cccs2)c1	TDP-43 yeast inh 20µM, Abeta yeast res inconclusive, aSyn yeast inh inconclusive
Cc1c(C(=O)N2CCN(Cc3nccn3C)CC2)oc2c(F)cccc12	TDP-43 yeast inh inconclusive
Cc1cccc(-n2ccnc2SCC(=O)Nc2cccc3ccccc23)c1	TDP-43 yeast inh 22µM
Cc1cc(NC(c2cccnc2)c2ccc3cccnc3c2O)no1 (configuration not stated)	none
Cc1ccc(S(=O)(=O)N(C)C[C@@H]2OCCCC[C@@H](C)Oc3ccc(NS(=O)(=O)c4c(C)noc4C)cc3C(=O)N([C@H](C)CO)C[C@@H]2C)cc1	FUS suppressor 15.8µM
CN(C)c1ccc(C=Nc2ccccc2C(N)=O)cc1	TDP-43 yeast inh 11.2µM
Cc1cccc(NC(=O)C2CCN(c3nnc(-n4cccc4)s3)CC2)c1C	none (no result: TDP-43 yeast inh, Abeta yeast res, aSyn yeast inh)
CCCCCn1nnnc1C1(C)CSCC(=O)N1Cc1ccco1 (configuration not stated)	none (no result: TDP-43 yeast inh, Abeta yeast res, aSyn yeast inh)
CN(C)CCCNc1cc(C(C)(C)C)nc2c(-c3ccc(Cl)cc3)cnn12	none
CCCCNC(=O)O[C@H]1CC[C@@]23CCCN2C(=O)CCC[C@H]3[C@H]1C	none (no result: TDP-43 yeast inh, Abeta yeast res, aSyn yeast inh)
Cc1ccc(Nc2ccc(N3CCN(C(=O)c4cccc([N+](=O)[O-])c4)CC3)nn2)cc1	none (no result: aSyn yeast inh)
O=C(O/N=C1\CCCc2ccccc21)c1cccs1	TDP-43 yeast inh 8.91µM
CC1(C)CC(=O)c2cc(-c3nc(-c4ccc(Cl)cc4)cs3)c(=O)n(-c3cccc(F)c3)c2C1	none (no result: aSyn yeast inh)
COc1ccc(S(=O)(=O)NCCSCc2ccccc2C)cc1Br	TDP-43 yeast inh 16µM, aSyn yeast inh inconclusive
Cc1cccc(NC(=O)[C@@H]2CC(=O)O[C@@H]2c2ccccc2)c1C	none (no result: TDP-43 yeast inh, Abeta yeast res, aSyn yeast inh)
CCOC(=O)c1ccc(S(=O)(=O)N2CCN(c3nc(-c4ccccc4)nc4ccccc34)CC2)cc1	none (no result: TDP-43 yeast inh, Abeta yeast res, FUS suppressor)
O=C(COC(=O)c1c(Cl)cccc1Cl)Nc1ccccc1Br	TDP-43 yeast inh 14µM (no result: FUS suppressor)
c1csc(CNc2ncnc3sccc23)c1	TDP-43 yeast inh 14µM
COc1ccc(CSCC(=O)Nc2ccc(S(=O)(=O)N3CCCCCC3)cc2)cc1	TDP-43 yeast inh 18µM (no result: FUS suppressor)
COC(=O)C1=C(C(=O)OC)[C@]2([C@H]3CC=CCN[C@@H](Cc4ccccc4)C(=O)N3Cc3ccccc3)C=C[C@H]1O2	FUS suppressor 22µM
COc1ccccc1Cc1c(-c2ccc(OC)c(OC)c2)nc2c(C)cc(Br)cn12	TDP-43 yeast inh 18µM, FUS suppressor inconclusive
CNc1ccccc1/C(O)=C(\C#N)C(=O)NCc1cccs1	none (no result: TDP-43 yeast inh, Abeta yeast res, aSyn yeast inh)
COc1cccc(N2CCN(S(=O)(=O)c3ccc(-c4ccno4)cc3OC)CC2)c1	TDP-43 yeast inh 13µM (no result: aSyn yeast inh)
CCCC1CCC2(CC1)CCC2OC(=S)Nc1ccccc1 (configuration not stated)	none (no result: TDP-43 yeast inh, Abeta yeast res, aSyn yeast inh)
CCCCOCCCNC(=O)C[C@H]1C(=O)N(Cc2ccc(OC)cc2)C2=CCCCC[C@@]21C(=O)OC	none (no result: TDP-43 yeast inh, Abeta yeast res, aSyn yeast inh)
CCOc1ccc(S(=O)(=O)NCCc2csc(-c3ccc(Cl)cc3)n2)cc1	TDP-43 yeast inh 22µM, FUS suppressor inconclusive (no result: aSyn yeast inh)
COc1ccc(Nc2ccccc2C(=O)O)cc1	none
COC(=O)c1ccc(C2Nc3ccc(/C(C)=N/NC(=O)C(OC)c4ccccc4)cc3C3C=CCC32)cc1 (configuration not stated)	FUS suppressor 4.5µM
CNC(=O)c1ccccc1Nc1ccc(SC(F)F)cc1	TDP-43 yeast inh 22.4µM
CCN(CC)S(=O)(=O)c1ccc(NC(=O)CSc2nnc3c(n2)[nH]c2ccccc23)cc1	none (no result: TDP-43 yeast inh, Abeta yeast res, FUS suppressor)
O=C(c1sccc1Cl)N1CCC(n2nnc3ncccc32)CC1	none (no result: TDP-43 yeast inh, Abeta yeast res, aSyn yeast inh)
COc1ccc(OC(=O)c2ccncc2)cc1	none
COC(=O)c1c(-c2ccc(OC)cc2)oc2ccccc12	none
Clc1ccc2c(c1)c1ccccc1n2CN1CCOCC1	TDP-43 yeast inh inconclusive
Cc1ccc(Cn2c(C(CO)Nc3nc(-c4ccc(Cl)c([N+](=O)[O-])c4)cs3)nc3ccccc32)cc1 (configuration not stated)	TDP-43 yeast inh 25µM, FUS suppressor inconclusive, aSyn yeast inh inconclusive
COc1ccc(-c2nnc(SCC(=O)Nc3cc(F)ccc3C)o2)cc1	TDP-43 yeast inh 11µM, Abeta yeast res inconclusive
Cc1cccc(Cn2c(Cc3ccccc3)nc3ccccc32)c1	TDP-43 yeast inh inconclusive
CC(=O)N1CCc2c(sc3c2c(=O)n(Cc2ccccc2)c(=O)n3Cc2cc(C)ccc2C)C1	none (no result: aSyn yeast inh)
Cc1ccc(C2CC(c3ccccc3)=NN2c2ccc(S(N)(=O)=O)cc2)cc1 (configuration not stated)	TDP-43 yeast inh inconclusive, FUS suppressor inconclusive
O=C(Nc1cccc(C(F)(F)F)c1)C1Cc2c(-c3ccc(Cl)cc3)ccnc2O1 (configuration not stated)	TDP-43 yeast inh 20µM, aSyn yeast inh inconclusive
O=C(O)c1ccc(N/N=C/c2ccc(-c3ccccc3)cc2)cc1	TDP-43 yeast inh 5.6µM
COc1ccc(S(=O)(=O)Nc2ccc3c(c2)C(=O)N([C@H](C)CO)C[C@H](C)[C@@H](CN(C)S(=O)(=O)c2ccc(F)cc2)O3)cc1	FUS suppressor inconclusive
COc1ccccc1-c1cc2c(c3c1ccn3C)C1CCC2O1 (configuration not stated)	TDP-43 yeast inh inconclusive
Nn1c(SCC(=O)N2CCOCC2)nnc1-c1cc(-c2ccc(F)cc2)n[nH]1	none (no result: TDP-43 yeast inh, Abeta yeast res, aSyn yeast inh)
CCN1C(=O)[C@H]2[C@@H](c3ccc(-c4ccccc4)cc3)N3CCCC[C@@]3(C(=O)OC)[C@H]2C1=O	TDP-43 yeast inh 35µM, FUS suppressor inconclusive
COc1ccc(-c2csc(C(NC(C)=O)c3cccc(F)c3)n2)cn1 (configuration not stated)	none
Cc1cccc(NC(=O)N2CCC(c3nc4ccccc4o3)CC2)c1	none
COc1cc2c(NC3CCN(C)CC3)nc(N3CCCN(C)CC3)nc2cc1OCCN(C)C	none (no result: TDP-43 yeast inh, Abeta yeast res, FUS suppressor)
COC(=O)c1ccc(OCC2c3cc(OC)c(OC)cc3CCN2C(=O)Cc2ccccc2)cc1 (configuration not stated)	TDP-43 yeast inh 20µM, FUS suppressor inconclusive
N=c1c2c(ccn1Cc1ccccc1)Oc1ccc3ccccc3c1C2c1ccccc1 (configuration not stated)	FUS suppressor 14µM (no result: TDP-43 yeast inh, Abeta yeast res, aSyn yeast inh)

Screens: PubChem BioAssay, National Center for Advancing Translational Sciences (NCATS)
